# Test results taken from PubChem BioAssay AID1159580 (chemical genetic matrix, 2015).
# The whole screen tested about 5,500 compounds, of which about 2,000 (36%) were called active. Not shown: some 18% with an inconclusive outcome. This is one part of the list. Unmarked numbers belong to inactive results. Rule as the data show it: active = normalized growth mostly below about 0.91 (no sharp cut-off); inconclusive = no clear call, values can overlap the other calls; inactive = mostly above about 0.92.
# Assay: chemical genetic growth profiling, strain panel (AID 1159580);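 also: tested at 20 µM; growth read once vehicle control cultures reached saturation at 30 °C; 1 = growth at the plate median or of vehicle wells; lower values mean less growth of the strain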
# Conditions: growth OD
smiles,measurement,setting,value
O=c1cc(-c2ccccc2)oc2cc(O)c(O)c(O)c12,normalized growth,"S. cerevisiae deletion strains, locus YKL009W, strain mrt4, hits give low values",0.97
same,normalized growth,"S. cerevisiae deletion strains, locus YKL068W, hits give low values",0.855 (active)
same,normalized growth,"S. cerevisiae deletion strains, locus YKL085W, strain MDH1 (second series), hits give low values",0.84 (active)
same,normalized growth,"S. cerevisiae deletion strains, locus YKL085W, strain MDH1, hits give low values",0.84 (active)
same,normalized growth,"S. cerevisiae deletion strains, locus YKL160W, strain elf1, hits give low values",0.701 (active)
same,normalized growth,"S. cerevisiae deletion strains, locus YKL190W, strain CNB1, hits give low values",0.429 (active)
same,normalized growth,"S. cerevisiae deletion strains, locus YKR001C, strain vps1, hits give low values",0.376 (active)
same,normalized growth,"S. cerevisiae deletion strains, locus YKR026C, strain gcn3, hits give low values",0.572 (active)
same,normalized growth,"S. cerevisiae deletion strains, locus YKR091W, strain srl3, hits give low values",0.763 (active)
same,normalized growth,"S. cerevisiae deletion strains, locus YLL001W, strain dnm1, hits give low values",0.482 (active)
same,normalized growth,"S. cerevisiae deletion strains, locus YLL026W, hits give low values",0.57 (active)
same,normalized growth,"S. cerevisiae deletion strains, locus YLL041C, strain sdh2, hits give low values",0.649 (active)
same,normalized growth,"S. cerevisiae deletion strains, locus YLR027C, strain aat2, hits give low values",0.575 (active)
same,normalized growth,"S. cerevisiae deletion strains, locus YLR039C, strain RIC1, hits give low values",0.154 (active)
same,normalized growth,"S. cerevisiae deletion strains, locus YLR058C, strain SHM2, hits give low values",0.0829 (active)
same,normalized growth,"S. cerevisiae deletion strains, locus YLR102C, strain apc9, hits give low values",0.857 (active)
same,normalized growth,"S. cerevisiae deletion strains, locus YLR113W, strain HOG1, hits give low values",0.575 (active)
same,normalized growth,"S. cerevisiae deletion strains, locus YLR221C, strain rsa3, hits give low values",0.521 (active)
same,normalized growth,"S. cerevisiae deletion strains, locus YLR258W, strain gsy2, hits give low values",0.576 (active)
same,normalized growth,"S. cerevisiae deletion strains, locus YLR262C, strain YPT6 (second series), hits give low values",0.303 (active)
same,normalized growth,"S. cerevisiae deletion strains, locus YLR262C, strain YPT6, hits give low values",0.375 (active)
same,normalized growth,"S. cerevisiae deletion strains, locus YLR268W, strain sec22, hits give low values",0.176 (active)
same,normalized growth,"S. cerevisiae deletion strains, locus YLR320W, strain mms22, hits give low values",0.418 (active)
same,normalized growth,"S. cerevisiae deletion strains, locus YLR330W, strain CHS5, hits give low values",0.543 (active)
same,normalized growth,"S. cerevisiae deletion strains, locus YLR342W, strain FKS1 (second series), hits give low values",0.345 (active)
same,normalized growth,"S. cerevisiae deletion strains, locus YLR342W, strain FKS1, hits give low values",0.364 (active)
same,normalized growth,"S. cerevisiae deletion strains, locus YLR357W, strain rsc2, hits give low values",0.474 (active)
same,normalized growth,"S. cerevisiae deletion strains, locus YLR370C, strain arc18, hits give low values",0.427 (active)
same,normalized growth,"S. cerevisiae deletion strains, locus YLR371W, strain rom2, hits give low values",0.588 (active)
same,normalized growth,"S. cerevisiae deletion strains, locus YLR384C, strain iki3, hits give low values",0.327 (active)
same,normalized growth,"S. cerevisiae deletion strains, locus YLR418C, strain cdc73, hits give low values",0.303 (active)
same,normalized growth,"S. cerevisiae deletion strains, locus YML016C, strain PPZ1, hits give low values",0.399 (active)
same,normalized growth,"S. cerevisiae deletion strains, locus YML032C, strain rad52, hits give low values",0.165 (active)
same,normalized growth,"S. cerevisiae deletion strains, locus YML120C, strain ndi1, hits give low values",0.14 (active)
same,normalized growth,"S. cerevisiae deletion strains, locus YML124C, strain tub3, hits give low values",0.424 (active)
same,normalized growth,"S. cerevisiae deletion strains, locus YMR058W, strain fet3, hits give low values",0.223 (active)
same,normalized growth,"S. cerevisiae deletion strains, locus YMR078C, strain ctf18, hits give low values",0.547 (active)
same,normalized growth,"S. cerevisiae deletion strains, locus YMR125W, strain sto1, hits give low values",0.802 (active)
same,normalized growth,"S. cerevisiae deletion strains, locus YMR129W, hits give low values",0.568 (active)
same,normalized growth,"S. cerevisiae deletion strains, locus YMR205C, strain PFK2, hits give low values",0.294 (active)
same,normalized growth,"S. cerevisiae deletion strains, locus YMR223W, strain ubp8, hits give low values",0.464 (active)
same,normalized growth,"S. cerevisiae deletion strains, locus YMR231W, strain pep5, hits give low values",0.398 (active)
same,normalized growth,"S. cerevisiae deletion strains, locus YMR263W, strain SAP30, hits give low values",0.207 (active)
same,normalized growth,"S. cerevisiae deletion strains, locus YMR307W, strain GAS1, hits give low values",0.456 (active)
same,normalized growth,"S. cerevisiae deletion strains, locus YNL067W, strain RPL9B, hits give low values",0.401 (active)
same,normalized growth,"S. cerevisiae deletion strains, locus YNL071W, strain lat1, hits give low values",0.675 (active)
same,normalized growth,"S. cerevisiae deletion strains, locus YNL128W, strain TEP1, hits give low values",0.387 (active)
same,normalized growth,"S. cerevisiae deletion strains, locus YNL153C, strain GIM3, hits give low values",0.215 (active)
same,normalized growth,"S. cerevisiae deletion strains, locus YNL183C, strain NPR1, hits give low values",0.634 (active)
same,normalized growth,"S. cerevisiae deletion strains, locus YNL209W, strain ssb2, hits give low values",0.185 (active)
same,normalized growth,"S. cerevisiae deletion strains, locus YNL233W, strain BNI4, hits give low values",0.502 (active)
same,normalized growth,"S. cerevisiae deletion strains, locus YNL248C, strain rpa49, hits give low values",0.633 (active)
same,normalized growth,"S. cerevisiae deletion strains, locus YNL250W, strain rad50, hits give low values",0.76 (active)
same,normalized growth,"S. cerevisiae deletion strains, locus YNL271C, strain bni1, hits give low values",0.774 (active)
same,normalized growth,"S. cerevisiae deletion strains, locus YNL298W, strain CLA4, hits give low values",0.756 (active)
same,normalized growth,"S. cerevisiae deletion strains, locus YNL307C, strain MCK1, hits give low values",0.517 (active)
same,normalized growth,"S. cerevisiae deletion strains, locus YNL322C, strain KRE1 (second series), hits give low values",0.187 (active)
same,normalized growth,"S. cerevisiae deletion strains, locus YNL322C, strain KRE1, hits give low values",0.241 (active)
same,normalized growth,"S. cerevisiae deletion strains, locus YNR049C, strain mso1, hits give low values",0.714 (active)
same,normalized growth,"S. cerevisiae deletion strains, locus YNR052C, strain pop2, hits give low values",0.122 (active)
same,normalized growth,"S. cerevisiae deletion strains, locus YOL006C, strain TOP1, hits give low values",0.136 (active)
same,normalized growth,"S. cerevisiae deletion strains, locus YOL012C, strain htz1",0.269
same,normalized growth,"S. cerevisiae deletion strains, locus YOL147C, strain pex11, hits give low values",0.187 (active)
same,normalized growth,"S. cerevisiae deletion strains, locus YOR001W, strain rrp6, hits give low values",0.325 (active)
same,normalized growth,"S. cerevisiae deletion strains, locus YOR061W, strain CKA2, hits give low values",0.545 (active)
same,normalized growth,"S. cerevisiae deletion strains, locus YOR069W, strain VPS5, hits give low values",0.617 (active)
same,normalized growth,"S. cerevisiae deletion strains, locus YOR070C, strain gyp1, hits give low values",0.782 (active)
same,normalized growth,"S. cerevisiae deletion strains, locus YOR080W, strain dia2, hits give low values",0.105 (active)
same,normalized growth,"S. cerevisiae deletion strains, locus YOR083W, strain WHI5, hits give low values",0.618 (active)
same,normalized growth,"S. cerevisiae deletion strains, locus YOR106W, strain vam3, hits give low values",0.221 (active)
same,normalized growth,"S. cerevisiae deletion strains, locus YOR136W, strain idh2, hits give low values",0.557 (active)
same,normalized growth,"S. cerevisiae deletion strains, locus YOR144C, strain elg1, hits give low values",0.202 (active)
same,normalized growth,"S. cerevisiae deletion strains, locus YOR184W, strain ser1, hits give low values",0.314 (active)
same,normalized growth,"S. cerevisiae deletion strains, locus YOR231W, strain MKK1, hits give low values",0.68 (active)
same,normalized growth,"S. cerevisiae deletion strains, locus YOR265W, strain rbl2, hits give low values",0.507 (active)
same,normalized growth,"S. cerevisiae deletion strains, locus YOR270C, strain vph1, hits give low values",0.169 (active)
same,normalized growth,"S. cerevisiae deletion strains, locus YOR290C, strain snf2, hits give low values",0.0825 (active)
same,normalized growth,"S. cerevisiae deletion strains, locus YOR316C, strain cot1, hits give low values",0.738 (active)
same,normalized growth,"S. cerevisiae deletion strains, locus YPL051W, strain arl3, hits give low values",0.328 (active)
same,normalized growth,"S. cerevisiae deletion strains, locus YPL055C, strain LGE1, hits give low values",0.443 (active)
same,normalized growth,"S. cerevisiae deletion strains, locus YPL078C, strain atp4, hits give low values",0.144 (active)
same,normalized growth,"S. cerevisiae deletion strains, locus YPL106C, strain sse1, hits give low values",0.582 (active)
same,normalized growth,"S. cerevisiae deletion strains, locus YPL240C, strain hsp82, hits give low values",0.671 (active)
same,normalized growth,"S. cerevisiae deletion strains, locus YPL241C, strain CIN2, hits give low values",0.57 (active)
same,normalized growth,"S. cerevisiae deletion strains, locus YPL256C, strain CLN2, hits give low values",0.693 (active)
same,normalized growth,"S. cerevisiae deletion strains, locus YPR119W, strain clb2, hits give low values",0.802 (active)
same,normalized growth,"S. cerevisiae deletion strains, locus YPR141C, strain kar3, hits give low values",0.849 (active)
same,normalized growth,"S. cerevisiae deletion strains, locus YPR163C, strain tif3, hits give low values",0.659 (active)
same,normalized growth,"S. cerevisiae deletion strains, locus YPR167C, strain met16, hits give low values",0.564 (active)
same,normalized growth,"S. cerevisiae deletion strains, strain wtn01, hits give low values",0.349 (active)
same,normalized growth,"S. cerevisiae strains, strain wild type, hits give low values",0.268 (active)
